Bioassay records: PubChem, National Center for Advancing Translational Sciences (NCATS)
Sampled rows, rich in hits. Any-hit rate of the full collection: about 7.3%.
HCV inh – inhibitors of hepatitis C virus infection; actives 3.4% (n = 340,000); Huh7.5.1 HCVcc-Cre infection, luciferase reporter, 44 h; Potency, µM (doses to about 41.8 µM), usual class: inhibitors; AID 651820; active means well fitted inhibition curve with a large enough effect; inconclusive means small, poorly fitted or top-dose-only effect, or another doubt; inactive means no such curve, though single readings can be large or run the other way
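Antiviral activity was scored by luciferase reporter output from cells infected with HCVcc-Cre (~0.5 moi) in presence of compound, 44 h infection period, cells seeded 1,000/well 4 h prior.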
HCMV inh – inhibitors of human cytomegalovirus. HFF cells, HCMV-luciferase reporter, 72 h; active compounds read low. AID 1259415. actives 4.5% (n = 410,000). activity change, negative = inhibition, % at 57.5 µM; in the data active means activity change below about -60%; inconclusive means no clear call, values can overlap the other calls; inactive means above about -39%
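Two-dose cell screen: HFF monolayers treated with compounds and infected with luciferase-expressing HCMV at 1 PFU/cell, 72 h at 37C, then lysed for luciferase measurement.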
FMDV inh – foot and mouth disease virus antiviral activity. actives 1.2% (n = 410,000). FMDV antiviral cell-based qHTS. Potency, µM (titrated, usually from 57.9 µM), usual class: inhibitors; calls by dose curve; tested in HEK293T cells; further: read-out not given here; nearly all actives have a fitted effect of over 45% in size
Vaccinia mCherry – inhibitors of vaccinia virus infection (mCherry reporter signal) | Vaccinia virus mCherry reporter infection, fluorescence | Potency, µM (doses to about 36.5 µM), usual class: inhibitors | actives 0.63% (n = 310,000); calls by dose curve; tested in A549 cells; further: nearly all actives have a fitted effect of over 35% in size
VACV Venus inh – inhibitors of vaccinia virus (Venus reporter); actives 0.46% (n = 330,000); Vaccinia virus Venus reporter expression, fluorescence; Potency, µM (highest dose often 36.5 µM), actives largely listed as inhibitors; calls by dose curve; tested in A549 cells; further: nearly all actives have a fitted effect of over 30% in size
A number is an active result; . = inactive; ? = inconclusive; / = not tested or not shown; [ ] = another dose, or the depositor's remark.

SMILES | HCV inh | HCMV inh | FMDV inh | Vaccinia mCherry | VACV Venus inh
O=C(Nc1ccc2c(c1)N(C1CCCC1)C(=O)c1ccccc1S2)c1ccc(F)cc1 | / | ? | . | . | .
CN(C)c1cc(NC(=O)CNC(C)(C)CC(C)(C)C)c2ccccc2n1 | ? | -60.1 | . | . | .
CCOc1nc2c(c(-c3cccs3)c1C#N)Cc1ccccc1-2 | . | . | . | . | .
OC1CCC(Nc2nccc3[nH]c(-c4cccc(C(F)(F)F)c4)nc23)CC1 (configuration not stated) | / | . | / | / | /
Cc1csc2ncnc(NCCc3ccccn3)c12 | 7.1µM | ? | ? | / | /
O=C(NCCc1cccc(F)c1)C1CCN(S(=O)(=O)c2ccccc2)CC1 | . | . | . | / | /
COc1ccc(CCNc2c(C)c(C)nc3ncnn23)cc1 | ? | -89.1 | ? | ? | ?
CN(C)S(=O)(=O)n1cc(/C=C(\NC(=O)c2ccccc2)C(=O)NCCCn2ccnc2)c2ccccc21 | . | . | . | . | .
O=C1OC(c2ccccc2)(c2ccc3cc(O)ccc3c2)c2ccccc21 (configuration not stated) | ? | . | . | 7.94µM | ?
COc1ccccc1NC(=O)c1cc(-c2ccc(OC)c(OC)c2)nc2ccccc12 | . | . | . | . | .
O=C(Cc1ccc(Br)cc1)NC1CCN(Cc2ccccc2)CC1 | 10µM | ? | . | . | .
COc1ccc(/C=C/C(O)=C2/C(=O)NC3(C)CC2c2ccccc2O3)c(OC)c1OC (configuration not stated) | ? | -65 | ? | / | /
CN(c1ccccc1)S(=O)(=O)c1ccc(C(=O)NCC(c2ccco2)N2CCCCC2)cc1 (configuration not stated) | ? | -62.9 | ? | / | /
Cc1ccc(C)c(-n2c3nc(=O)n(C)c(=O)c-3cc3ccccc32)c1 | . | . | . | / | /
CCOc1ccccc1NC(=O)c1cnn2c(C(F)F)cc(-c3ccccc3)nc12 | / | ? | . | ? | .
COc1cccc(Cn2c(=O)n(-c3cccc(Cl)c3C)c(=O)c3c4c(sc32)CN(C(C)=O)CC4)c1 | / | ? | . | . | .
CN(C)CCCNc1nccc(N2CCN(C)CC2)n1 | / | / | / | . | .
CCC(=O)Nc1cc2nn(-c3ccc(OC)cc3)nc2cc1C | . | . | / | . | .
C=CCN1C(=O)C(CC(=O)Nc2ccc(OCCC)cc2)N(CCCN2CCN(Cc3ccccc3)CC2)C1=S (configuration not stated) | 10µM | . | ? | ? | 11.2µM
O=C(C[C@H]1C[C@H](C(=O)N2CCCCC2)[C@@]2(CCc3ccccc3)c3[nH]c4ccc(Cl)cc4c3CCN2C1=O)NCCCn1ccnc1 | 25µM | . | ? | . | 11µM
COC(=O)c1ccccc1NC(=O)CSc1nnnn1-c1ccc(C)cc1C | . | . | 32µM | . | .
C#CCN1CC(COc2ccccc2)Oc2cccc(Oc3ccc(OC)cc3)c2S1(=O)=O (configuration not stated) | / | . | / | / | /
O=C(CCc1cccnc1)NCC1Cc2cccc(-c3ncccn3)c2O1 (configuration not stated) | / | / | . | . | .
c1ccc(CNc2ncncc2-c2ccoc2)cc1 | / | / | . | / | /
CC(C)C[C@@H]1COc2cccc(N3CCCC3)c2S(=O)(=O)N1 | / | . | / | / | /
SMILES | HCV inh | HCMV inh | FMDV inh | Vaccinia mCherry | VACV Venus inh
CCCCC[C@@H]1C=C(C(=O)O)[C@H](c2ccc(CC)cc2)N1S(=O)(=O)c1ccc(C)cc1 | .[8.37 µM] | . | . | . | .
O=[N+]([O-])c1ccc2cn(-c3ccccc3)nc2c1 | ? | -68 | . | . | .
Cn1nnc2c(NCc3ccco3)ncnc21 | / | / | / | . | .
CN(C)c1ccc(/C=C/c2c3c(nc4ccccc24)CCCC3)cc1 | / | / | / | . | .
Cc1ccc(NC(=O)C2CCN(S(=O)(=O)c3cccc(C(F)(F)F)c3)CC2)nc1 | ? | -94 | . | . | .
Cc1ccccc1C(=O)Nc1cccc(NC(=O)c2ccc(F)cc2)c1 | ? | ? | . | . | .
COc1cccc(CN2CCN3C=C(C(=O)NC4CCc5ccccc54)OC3=NC2=O)c1 (configuration not stated) | / | . | / | / | /
OC(c1cc(-c2ccc(Cl)cc2)nc2ccccc12)C1CCCCN1 (configuration not stated) | ? | . | ? | ? | 14µM
CCCCC(=O)OCC(=O)N1N=C(c2c[nH]c3ccccc23)C(O)C1c1ccc(OC)cc1 (configuration not stated) | ? | -60.8 | . | / | /
Cc1c(C(=O)NCc2ccc([N+](=O)[O-])cc2)sc(=O)n1Cc1ccc(-c2ccccc2)cc1 | / | -84.2 | . | . | .
CC1(C)OC(=O)C=C(CC2NS(=O)(=O)OC3CCCCC23)O1 (configuration not stated) | 2.5µM | . | . | . | .
Cc1ccc(NC(=O)CN2C(=O)S/C(=C\c3cc(C)n(C)c3C)C2=O)cc1 | . | . | / | . | .
Cc1ccc(C(=O)C=CC=Cc2ccccc2)cc1 | / | . | . | . | .
COCCn1c(C)cc(C(=O)COc2cccnc2[N+](=O)[O-])c1C | . | -84.4 | . | . | .
COc1cccc(/C=C/C(=O)c2c(O)cc(C)oc2=O)c1O | . | -97 | 20µM | . | .
C[C@@H]1CCCCO[C@@H](CN(C)Cc2ccc(Cl)c(Cl)c2)[C@@H](C)CN([C@H](C)CO)C(=O)c2cc(NC(=O)CCC(F)(F)F)ccc2O1 | / | -60.5 | . | ? | ?
CC(C)(O)C#Cc1ccc(CN2CCCC(CO)(Cc3cccc(Cl)c3)C2)cc1 (configuration not stated) | ? | -82.0 | . | / | /
Cc1c(O)ccc2c(CN(C)Cc3ccccc3)cc(=O)oc12 | . | -67 | . | . | .
COc1ccc2oc(-c3ccc(C)c(NC(=O)c4ccc(N5CCCCC5)c([N+](=O)[O-])c4)c3)nc2c1 | / | . | . | . | .
Brc1cccc(-c2nnn3c2nc(NCc2ccc4c(c2)OCO4)c2ccccc23)c1 | / | . | . | . | .
CCC(Oc1ccc(F)cc1)C(=O)Nc1nc(-c2ccc(F)cc2)ns1 (configuration not stated) | / | -98 | . | ? | ?
CCC1CCCCN1CCCNC(=O)c1cc2c(=O)oc3ccc(C)cc3c2s1 (configuration not stated) | 13µM | . | . | / | /
O=C(NC1C=CS(=O)(=O)C1)c1sc2ccccc2c1Cl (configuration not stated) | ? | -84 | / | 10µM | ?
Cn1nc(-c2ccccc2)nc2c(=O)n(C)c(=O)nc1-2 | / | / | / | 1µM | 1µM
CCn1c(C(=O)N2CCCC(C(=O)NCCCOC)C2)cc2sccc21 (configuration not stated) | / | . | . | . | .
SMILES | HCV inh | HCMV inh | FMDV inh | Vaccinia mCherry | VACV Venus inh
COc1ccc(/C=C/C(O)=C2/C(=O)N(C)C3(C)CC2c2ccccc2O3)cc1 (configuration not stated) | . | -85 | 14µM | / | /
CCN(CC)CCOC(=O)c1ccc(N/C=C(/C#N)c2nc(-c3cc4ccccc4oc3=O)cs2)cc1 | . | . | . | . | .
CCOc1ccc(NC(=O)CC2C(=O)N(c3ccc(Cl)cc3)C(=O)N2Cc2cccs2)cc1 (configuration not stated) | / | . | . | . | .
CCn1c(SCc2nc(-c3cccs3)no2)nnc1-c1c[nH]c2ccccc12 | ? | ? | 22µM | . | .
N#CCc1ccc(NC(=O)c2ccc(S(=O)(=O)N3CCCC3)cc2)cc1 | 14µM | . | . | . | .
O=C(CNc1cccc(S(=O)(=O)N2CCOCC2)c1)Nc1ccc(C(F)(F)F)cc1 | ? | . | 31.6µM | . | .
CNC(=O)C1CCC(Cn2c(=O)c3sccc3n(Cc3ccccc3)c2=O)CC1 (configuration not stated) | / | . | . | . | .
CCOc1ccc(CCNC(=O)c2cc3sccc3n2CC)cc1OCC | 7.9µM | . | ? | . | .
COc1ccc(NC(=O)c2cc(S(=O)(=O)N3CCCCC3)c[nH]2)cc1Cl | . | ? | . | . | .
